The values below come from PubChem BioAssay (NCI).

About 79,000 compounds went through this panel and 15% of them were active in at least one assay; those are over-represented in the sample as a whole. Unmarked numbers belong to inactive results. The source made the active and inactive calls. No stated cut-off is given here; in the data, active means growth inhibition above about 70%; inactive means the rest.

A short description of experiment [1]: NCI Yeast Anticancer Drug Screen. Data for the rad50 strain (AID 155).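 Further: 0% = growth of vehicle-only cultures of the same strain.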 The note with it: S. cerevisiae rad50 strain growth inhibition, hits give high values. In outline:
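Relative growth inhibition (compound vs vehicle) was measured in yeast with a defined repair-gene alteration.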

The nature of experiment [2]: NCI Yeast Anticancer Drug Screen. Data for the mec2-1 strain (AID 157). The note with it: S. cerevisiae mec2-1 strain, hits give high values. In outline: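 Cells of the genetically defined mec2-1 yeast strain are incubated with test compound. Inhibition of growth is calculated against vehicle-treated controls.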
A short description of experiment [3]: NCI Yeast Anticancer Drug Screen. Data for the sgs1 mgt1 strain (AID 161).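 Further: 0% = growth of cultures given vehicle only.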 The note with it: S. cerevisiae sgs1 mgt1 strain, hits give high values. Summed up: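 Read-out: growth inhibition vs vehicle controls. Cells: mutant yeast strain deficient in DNA damage repair.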
Experiment [4] can be described thus: NCI Yeast Anticancer Drug Screen. Data for the cln2 rad14 strain (AID 165).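 Further: 0% = growth equal to vehicle treated cultures.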 The note with it: S. cerevisiae cln2 rad14 strain, hits give high values. In outline:
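The screen exposed genetically defined yeast (cln2 rad14) to test compounds and scored growth inhibition relative to vehicle-treated controls.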

Experiment [5] can be described thus: NCI Yeast Anticancer Drug Screen. Data for the bub3 strain (AID 167). The note with it: S. cerevisiae bub3 mutant strain, hits give high values. In outline:
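Screening used yeast with an engineered genetic alteration affecting cell cycle control. Compound-exposed cultures were compared with vehicle cultures, and reduced growth was taken as inhibition.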

Experiment [6] is described as follows: NCI Yeast Anticancer Drug Screen. Data for the mlh1 rad18 strain (AID 175). The note with it: S. cerevisiae mlh1 rad18 strain growth inhibition, hits give high values. Summed up: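 Compound-treated yeast growth, normalised to vehicle controls. Strain bears defined DNA repair mutations.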
Setting [7] is: at 5.0 µM (retest, dose inferred, filed as 0.5).
Setting [8] is: at 50.0 µM (retest, dose inferred, filed as 5.0).

Turning to `CCN(CC)CCOC(=O)C1C(c2ccccc2)C1(c1ccccc1)c1ccccc1` (configuration not stated), the growth inhibition in experiment [1] (setting [7]) is 1%; in experiment [1] (setting [8]) it was 77% (active); in experiment [1] (at 50.0 µM), 73% (active); in experiment [2] (setting [7]), 4%; in experiment [2] (setting [8]), 63%; in experiment [2] (at 50.0 µM), 62.8%. Moreover, the growth inhibition in experiment [3] (setting [7]) is 8%; in experiment [3] (setting [8]), 97% (active); in experiment [3] (at 50.0 µM), 88.7% (active); in experiment [4] (setting [7]), 3%; in experiment [4] (setting [8]), 60%; in experiment [4] (at 50.0 µM) it was 77.3% (active). Moreover, the growth inhibition in experiment [5] (setting [7]) was 8%; in experiment [5] (setting [8]) it was 85% (active); in experiment [5] (at 50.0 µM) it was 75.2% (active); in experiment [6] (setting [7]) it was 5%; in experiment [6] (setting [8]), 96% (active); in experiment [6] (at 50.0 µM), 92.8% (active).
Regarding `CN(C)c1ccc(/C=C\c2c3ccccc3cc[n+]2[O-])cc1`, the growth inhibition in experiment [1] (setting [7]) is -4%; in experiment [1] (setting [8]), -1%; in experiment [1] (at 50.0 µM), 70%; in experiment [2] (setting [7]), -5%; in experiment [2] (setting [8]) it was 0%; in experiment [2] (at 50.0 µM) it was 3%. Further, the growth inhibition in experiment [3] (setting [7]) is 0%; in experiment [3] (setting [8]) it was -12%; in experiment [3] (at 50.0 µM), 17.9%; in experiment [4] (setting [7]) it was -5%; in experiment [4] (setting [8]) it was -5%; in experiment [4] (at 50.0 µM) it was -10.2%. Moreover, the growth inhibition was -6% in experiment [5] (setting [7]); -11% in experiment [5] (setting [8]); 21% in experiment [5] (at 50.0 µM); -10% in experiment [6] (setting [7]); 8% in experiment [6] (setting [8]); 14.8% in experiment [6] (at 50.0 µM).
Consider `CN(C)C(=O)c1ccc(SC(=S)NCc2ccccc2)cc1`, for which the growth inhibition in experiment [1] (setting [7]) is 11%; in experiment [1] (setting [8]), 99% (active); in experiment [1] (at 50.0 µM), 98.5% (active); in experiment [2] (setting [7]) it was 0%; in experiment [2] (setting [8]), 100% (active); in experiment [2] (at 50.0 µM) it was 97% (active). In addition, the growth inhibition in experiment [3] (setting [7]) was 3%; in experiment [3] (setting [8]), 98% (active); in experiment [3] (at 50.0 µM), 97.8% (active); in experiment [4] (setting [7]), 7%; in experiment [4] (setting [8]) it was 99% (active); in experiment [4] (at 50.0 µM) it was 96.2% (active). Further, the growth inhibition is -11% in experiment [5] (setting [7]); 99% (active) in experiment [5] (setting [8]); 81% (active) in experiment [5] (at 50.0 µM); 24% in experiment [6] (setting [7]); 42% in experiment [6] (setting [8]); 98.8% (active) in experiment [6] (at 50.0 µM).
In the case of `CCCCC(CC)(CCC)CCN` (configuration not stated), the growth inhibition in experiment [1] (setting [7]) was 1%; in experiment [1] (setting [8]), 93% (active); in experiment [1] (at 50.0 µM), 1.65%; in experiment [2] (setting [7]) it was 1%; in experiment [2] (setting [8]), 65%; in experiment [2] (at 50.0 µM), 1.75%. The growth inhibition in experiment [3] (setting [7]) was 1%; in experiment [3] (setting [8]), 30%; in experiment [3] (at 50.0 µM) it was 16.6%; in experiment [4] (setting [7]) it was 4%; in experiment [4] (setting [8]) it was 36%; in experiment [4] (at 50.0 µM), 32%. The growth inhibition was -3% in experiment [5] (setting [7]); 67% in experiment [5] (setting [8]); -5.95% in experiment [5] (at 50.0 µM); -1% in experiment [6] (setting [7]); 83% (active) in experiment [6] (setting [8]); 31.4% in experiment [6] (at 50.0 µM).
For the compound `COC(OC)(c1ccccc1)C(I)I`, the growth inhibition in experiment [1] (setting [7]) was 100% (active); in experiment [1] (setting [8]), 100% (active); in experiment [1] (at 50.0 µM), 99% (active); in experiment [2] (setting [7]), 100% (active); in experiment [2] (setting [8]), 100% (active); in experiment [2] (at 50.0 µM) it was 99.4% (active). Also, the growth inhibition in experiment [3] (setting [7]) was 100% (active); in experiment [3] (setting [8]), 100% (active); in experiment [3] (at 50.0 µM) it was 99.3% (active); in experiment [4] (setting [7]) it was 100% (active); in experiment [4] (setting [8]) it was 99% (active); in experiment [4] (at 50.0 µM), 99.5% (active). Besides, the growth inhibition in experiment [5] (setting [7]) is 100% (active); in experiment [5] (setting [8]) it was 100% (active); in experiment [5] (at 50.0 µM) it was 99.3% (active); in experiment [6] (setting [7]), 100% (active); in experiment [6] (setting [8]), 99% (active); in experiment [6] (at 50.0 µM), 99.5% (active).
Consider `CNC(=O)N/N=C/c1ccc([N+](=O)[O-])o1`, for which the growth inhibition in experiment [1] (setting [7]) was 12%; in experiment [1] (setting [8]), 40%; in experiment [1] (at 50.0 µM), 65.2%; in experiment [2] (setting [7]), 4%; in experiment [2] (setting [8]), 22%; in experiment [2] (at 50.0 µM) it was 38.6%. The growth inhibition in experiment [3] (setting [7]) is 7%; in experiment [3] (setting [8]), 29%; in experiment [3] (at 50.0 µM) it was 70.3% (active); in experiment [4] (setting [7]) it was 9%; in experiment [4] (setting [8]), 15%; in experiment [4] (at 50.0 µM), 11.8%. In addition, the growth inhibition in experiment [5] (setting [7]) was 10%; in experiment [5] (setting [8]), 38%; in experiment [5] (at 50.0 µM), 34%; in experiment [6] (setting [7]), 12%; in experiment [6] (setting [8]), 48%; in experiment [6] (at 50.0 µM), 71.5% (active).
As to `O=C(Nc1ccc(F)c([N+](=O)[O-])c1)NC(Cc1ccccc1)c1ccccc1` (configuration not stated), the growth inhibition was -11% in experiment [1] (setting [7]); 86% (active) in experiment [1] (setting [8]); 91.6% (active) in experiment [1] (at 50.0 µM); -2% in experiment [2] (setting [7]); 93% (active) in experiment [2] (setting [8]); 94.2% (active) in experiment [2] (at 50.0 µM). Further, the growth inhibition is 12% in experiment [3] (setting [7]); 92% (active) in experiment [3] (setting [8]); 94.2% (active) in experiment [3] (at 50.0 µM); 2% in experiment [4] (setting [7]); 92% (active) in experiment [4] (setting [8]); 88.9% (active) in experiment [4] (at 50.0 µM). In addition, the growth inhibition was -4% in experiment [5] (setting [7]); 92% (active) in experiment [5] (setting [8]); 81.8% (active) in experiment [5] (at 50.0 µM); 26% in experiment [6] (setting [7]); 91% (active) in experiment [6] (setting [8]); 93.1% (active) in experiment [6] (at 50.0 µM).
`Cc1cc(C)c(C(=O)/C=C/C(=O)c2ccccc2)c(C)c1`: the growth inhibition in experiment [1] (setting [7]) was 86% (active); in experiment [1] (setting [8]), 95% (active); in experiment [1] (at 50.0 µM) it was 62.4%; in experiment [2] (setting [7]), 89% (active); in experiment [2] (setting [8]) it was 96% (active); in experiment [2] (at 50.0 µM) it was 78.1% (active). Moreover, the growth inhibition in experiment [3] (setting [7]) is 85% (active); in experiment [3] (setting [8]), 96% (active); in experiment [3] (at 50.0 µM) it was 90.6% (active); in experiment [4] (setting [7]), 51%; in experiment [4] (setting [8]), 95% (active); in experiment [4] (at 50.0 µM), 47.2%. The growth inhibition is 89% (active) in experiment [5] (setting [7]); 96% (active) in experiment [5] (setting [8]); 96% (active) in experiment [5] (at 50.0 µM); 93% (active) in experiment [6] (setting [7]); 96% (active) in experiment [6] (setting [8]); 92.7% (active) in experiment [6] (at 50.0 µM).
Consider `CCCCc1ccc2nc(C)cc(N/N=C/c3ccc4c(c3)OCO4)c2c1`, for which the growth inhibition in experiment [1] (setting [7]) is 9%; in experiment [1] (setting [8]) it was 20%; in experiment [1] (at 50.0 µM) it was 66.7%; in experiment [2] (setting [7]), 1%; in experiment [2] (setting [8]), 19%; in experiment [2] (at 50.0 µM), 22%. Besides, the growth inhibition was 15% in experiment [3] (setting [7]); 31% in experiment [3] (setting [8]); 73.5% (active) in experiment [3] (at 50.0 µM); -3% in experiment [4] (setting [7]); 2% in experiment [4] (setting [8]); 15.9% in experiment [4] (at 50.0 µM). Moreover, the growth inhibition is -4% in experiment [5] (setting [7]); 1% in experiment [5] (setting [8]); 6.6% in experiment [5] (at 50.0 µM); 9% in experiment [6] (setting [7]); 35% in experiment [6] (setting [8]); 29.8% in experiment [6] (at 50.0 µM).
